Our source for the inhibition values is ChEMBL document CHEMBL1961873, “Compounds: GSK PKIS; Assays: Nanosyn kinase panel” (2012).

In assay [1] the test system is Tyrosine-protein kinase ABL1 (Homo sapiens), P00519 [T315I]. The settings on record: at 1 µM.
Assay [2] relates to Tyrosine-protein kinase ABL1 (Homo sapiens), P00519 [Y253F]. The settings on record: at 0.1 µM.
Assay [3] shares this test system. The settings on record: at 1 µM.
In assay [4] the target is Tyrosine-protein kinase ABL1 (Homo sapiens) (UniProt P00519). The settings on record: at 0.1 µM.
The target is the same in assay [5]. Conditions: at 1 µM.
The target in assay [6] is ALK tyrosine kinase receptor (Homo sapiens) (UniProt Q9UM73). Conditions: at 0.1 µM.
Assay [7] has the same target. Conditions: at 1 µM.
The target of assay [8] is Tyrosine-protein kinase ABL2 (Homo sapiens) (UniProt P42684). Conditions: at 0.1 µM.
Assay [9] shares this target. The settings on record: at 1 µM.
For assay [10], the target named is Tyrosine-protein kinase receptor UFO (Homo sapiens) (UniProt P30530). The settings on record: at 0.1 µM.
Assay [11] shares this target. Conditions: at 1 µM.
In assay [12] the target is Tyrosine-protein kinase Blk (Homo sapiens) (UniProt P51451). The settings on record: at 0.1 µM.
Assay [13] shares this target. Conditions: at 1 µM.
In assay [14] the target is T1, Cytoplasmic tyrosine-protein kinase BMX (Homo sapiens) (UniProt P51813).
T1 sequence (whole entry): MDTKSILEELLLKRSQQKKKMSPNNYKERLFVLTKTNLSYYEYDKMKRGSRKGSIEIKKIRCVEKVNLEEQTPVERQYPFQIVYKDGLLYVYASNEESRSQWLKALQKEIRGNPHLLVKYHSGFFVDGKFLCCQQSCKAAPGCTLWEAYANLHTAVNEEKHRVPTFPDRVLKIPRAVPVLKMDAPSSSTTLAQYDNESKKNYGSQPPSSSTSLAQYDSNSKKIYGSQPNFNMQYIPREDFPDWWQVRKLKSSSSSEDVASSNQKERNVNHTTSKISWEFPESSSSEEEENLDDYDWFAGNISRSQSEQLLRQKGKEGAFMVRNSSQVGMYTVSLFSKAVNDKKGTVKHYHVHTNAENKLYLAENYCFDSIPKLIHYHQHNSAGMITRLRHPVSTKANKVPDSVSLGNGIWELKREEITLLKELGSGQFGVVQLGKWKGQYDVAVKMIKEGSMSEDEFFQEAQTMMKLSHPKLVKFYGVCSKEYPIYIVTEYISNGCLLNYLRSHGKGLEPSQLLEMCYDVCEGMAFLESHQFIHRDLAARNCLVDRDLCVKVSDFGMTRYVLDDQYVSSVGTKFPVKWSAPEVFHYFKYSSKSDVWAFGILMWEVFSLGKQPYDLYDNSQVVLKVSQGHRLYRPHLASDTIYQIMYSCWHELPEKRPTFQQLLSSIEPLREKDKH
The settings on record: at 0.1 µM.

Assay [15] addresses T1, Cytoplasmic tyrosine-protein kinase BMX (Homo sapiens). The settings on record: at 1 µM.
The target in assay [16] is Protein-tyrosine kinase 6 (Homo sapiens) (UniProt Q13882). Conditions: at 0.1 µM.
Assay [17] has the same target. Conditions: at 1 µM.
Assay [18] concerns the target Tyrosine-protein kinase BTK (Homo sapiens) (UniProt Q06187). Conditions: at 0.1 µM.
For assay [19] the target is unchanged. The settings on record: at 1 µM.
The target in assay [20] is Tyrosine-protein kinase CSK (Homo sapiens) (UniProt P41240). Conditions: at 0.1 µM.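 Note: value given is the averaged percent inhibition of CSK kinase activity, from the GSK PKIS kinase inhibitor set screening panel.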
Tyrosine-protein kinase CSK (Homo sapiens), sequence (P41240 2-450 limits assumed): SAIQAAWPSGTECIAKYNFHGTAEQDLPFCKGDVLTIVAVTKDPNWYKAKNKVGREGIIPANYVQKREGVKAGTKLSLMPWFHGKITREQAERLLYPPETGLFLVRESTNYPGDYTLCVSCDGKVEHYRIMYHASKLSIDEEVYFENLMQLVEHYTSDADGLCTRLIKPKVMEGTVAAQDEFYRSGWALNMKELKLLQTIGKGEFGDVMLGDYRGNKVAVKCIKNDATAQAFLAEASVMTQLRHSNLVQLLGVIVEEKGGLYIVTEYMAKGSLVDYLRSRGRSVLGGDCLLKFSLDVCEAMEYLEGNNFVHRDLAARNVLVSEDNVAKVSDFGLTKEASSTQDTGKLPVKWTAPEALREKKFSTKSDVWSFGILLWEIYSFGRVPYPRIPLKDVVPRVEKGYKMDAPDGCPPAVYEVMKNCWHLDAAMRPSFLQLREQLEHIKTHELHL

ALK tyrosine kinase receptor (Homo sapiens), sequence (Q9UM73 19-1620 limits assumed): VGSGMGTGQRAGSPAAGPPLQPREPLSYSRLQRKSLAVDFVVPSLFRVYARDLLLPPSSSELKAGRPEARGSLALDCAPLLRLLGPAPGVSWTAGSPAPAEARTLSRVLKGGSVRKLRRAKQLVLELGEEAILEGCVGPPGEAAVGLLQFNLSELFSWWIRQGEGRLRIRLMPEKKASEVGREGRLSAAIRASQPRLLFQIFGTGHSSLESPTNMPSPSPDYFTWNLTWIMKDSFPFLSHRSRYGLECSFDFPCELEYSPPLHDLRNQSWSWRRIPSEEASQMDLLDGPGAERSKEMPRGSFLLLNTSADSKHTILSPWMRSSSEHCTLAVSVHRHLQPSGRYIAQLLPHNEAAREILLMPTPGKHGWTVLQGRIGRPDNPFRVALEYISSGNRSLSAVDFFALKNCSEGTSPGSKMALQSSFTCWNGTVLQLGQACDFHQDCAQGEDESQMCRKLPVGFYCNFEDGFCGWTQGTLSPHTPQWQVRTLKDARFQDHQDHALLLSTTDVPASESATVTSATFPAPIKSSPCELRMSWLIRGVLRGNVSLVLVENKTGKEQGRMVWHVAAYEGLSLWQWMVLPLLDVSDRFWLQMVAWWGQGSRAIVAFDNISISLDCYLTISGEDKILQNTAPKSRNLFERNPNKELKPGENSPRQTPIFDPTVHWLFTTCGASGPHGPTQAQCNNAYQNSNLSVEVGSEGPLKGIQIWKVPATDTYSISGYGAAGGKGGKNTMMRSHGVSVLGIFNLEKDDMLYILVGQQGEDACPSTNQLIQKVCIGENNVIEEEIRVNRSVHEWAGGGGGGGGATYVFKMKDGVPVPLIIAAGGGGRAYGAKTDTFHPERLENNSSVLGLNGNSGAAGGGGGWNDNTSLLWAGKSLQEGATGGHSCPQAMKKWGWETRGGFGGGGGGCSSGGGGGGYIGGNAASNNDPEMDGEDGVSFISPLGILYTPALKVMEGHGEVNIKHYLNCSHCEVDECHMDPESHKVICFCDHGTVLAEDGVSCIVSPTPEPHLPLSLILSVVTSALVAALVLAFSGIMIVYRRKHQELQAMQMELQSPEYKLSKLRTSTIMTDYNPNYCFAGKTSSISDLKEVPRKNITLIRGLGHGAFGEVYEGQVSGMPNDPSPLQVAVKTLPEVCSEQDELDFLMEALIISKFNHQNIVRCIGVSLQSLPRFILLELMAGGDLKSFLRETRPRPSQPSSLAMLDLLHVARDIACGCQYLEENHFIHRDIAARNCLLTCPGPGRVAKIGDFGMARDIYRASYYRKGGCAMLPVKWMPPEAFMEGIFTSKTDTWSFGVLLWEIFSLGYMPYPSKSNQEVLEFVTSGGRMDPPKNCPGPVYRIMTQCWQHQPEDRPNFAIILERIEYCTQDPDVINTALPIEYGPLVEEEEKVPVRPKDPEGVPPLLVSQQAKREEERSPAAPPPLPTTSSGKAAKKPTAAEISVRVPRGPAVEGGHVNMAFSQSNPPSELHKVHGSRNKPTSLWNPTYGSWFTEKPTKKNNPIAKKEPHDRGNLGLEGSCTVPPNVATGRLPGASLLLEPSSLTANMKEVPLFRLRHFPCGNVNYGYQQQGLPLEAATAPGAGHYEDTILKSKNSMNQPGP
Tyrosine-protein kinase ABL2 (Homo sapiens), sequence (P42684 whole entry): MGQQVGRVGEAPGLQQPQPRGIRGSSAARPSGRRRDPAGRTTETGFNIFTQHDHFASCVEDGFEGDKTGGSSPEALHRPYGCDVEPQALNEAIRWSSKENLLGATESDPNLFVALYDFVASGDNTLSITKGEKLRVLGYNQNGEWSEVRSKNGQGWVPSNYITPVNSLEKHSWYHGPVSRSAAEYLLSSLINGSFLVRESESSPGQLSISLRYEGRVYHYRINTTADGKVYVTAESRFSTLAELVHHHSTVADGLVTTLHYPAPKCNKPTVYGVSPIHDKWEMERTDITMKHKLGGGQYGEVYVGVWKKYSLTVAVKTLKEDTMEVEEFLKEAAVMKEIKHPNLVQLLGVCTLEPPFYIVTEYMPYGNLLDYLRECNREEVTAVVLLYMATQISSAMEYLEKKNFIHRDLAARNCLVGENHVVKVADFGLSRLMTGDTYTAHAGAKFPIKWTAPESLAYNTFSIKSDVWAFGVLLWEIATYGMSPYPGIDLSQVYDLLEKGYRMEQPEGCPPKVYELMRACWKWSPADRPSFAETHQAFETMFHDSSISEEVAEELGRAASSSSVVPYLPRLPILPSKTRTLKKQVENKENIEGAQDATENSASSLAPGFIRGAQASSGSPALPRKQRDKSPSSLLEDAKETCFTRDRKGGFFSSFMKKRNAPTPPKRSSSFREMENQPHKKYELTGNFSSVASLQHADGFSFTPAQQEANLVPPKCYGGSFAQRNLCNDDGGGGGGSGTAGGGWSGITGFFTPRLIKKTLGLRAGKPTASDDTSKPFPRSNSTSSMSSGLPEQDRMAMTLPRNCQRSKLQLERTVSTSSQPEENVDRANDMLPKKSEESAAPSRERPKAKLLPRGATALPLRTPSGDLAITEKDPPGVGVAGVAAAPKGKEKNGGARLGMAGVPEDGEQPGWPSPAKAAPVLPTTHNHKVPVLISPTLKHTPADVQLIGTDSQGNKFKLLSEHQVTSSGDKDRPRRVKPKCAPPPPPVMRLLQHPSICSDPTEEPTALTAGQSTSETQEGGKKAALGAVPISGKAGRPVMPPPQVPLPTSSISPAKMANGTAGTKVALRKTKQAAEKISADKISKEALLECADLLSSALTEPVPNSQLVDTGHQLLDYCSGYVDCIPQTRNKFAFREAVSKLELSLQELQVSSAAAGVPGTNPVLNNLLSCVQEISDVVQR
Tyrosine-protein kinase Blk (Homo sapiens), sequence (P51451 2-505 limits assumed): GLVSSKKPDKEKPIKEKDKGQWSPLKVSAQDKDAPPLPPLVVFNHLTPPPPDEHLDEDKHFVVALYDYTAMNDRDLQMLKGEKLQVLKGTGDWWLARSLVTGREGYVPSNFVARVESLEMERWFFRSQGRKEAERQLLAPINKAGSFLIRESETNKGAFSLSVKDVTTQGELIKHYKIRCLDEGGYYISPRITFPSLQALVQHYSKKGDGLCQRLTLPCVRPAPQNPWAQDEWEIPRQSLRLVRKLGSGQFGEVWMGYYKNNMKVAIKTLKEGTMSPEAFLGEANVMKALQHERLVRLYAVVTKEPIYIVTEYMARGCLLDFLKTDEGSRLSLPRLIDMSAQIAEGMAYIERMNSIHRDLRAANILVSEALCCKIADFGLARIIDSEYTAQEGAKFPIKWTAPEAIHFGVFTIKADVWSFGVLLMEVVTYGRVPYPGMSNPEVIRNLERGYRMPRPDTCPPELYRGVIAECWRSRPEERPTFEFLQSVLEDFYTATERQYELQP
Protein-tyrosine kinase 6 (Homo sapiens), sequence (Q13882 whole entry, looked up): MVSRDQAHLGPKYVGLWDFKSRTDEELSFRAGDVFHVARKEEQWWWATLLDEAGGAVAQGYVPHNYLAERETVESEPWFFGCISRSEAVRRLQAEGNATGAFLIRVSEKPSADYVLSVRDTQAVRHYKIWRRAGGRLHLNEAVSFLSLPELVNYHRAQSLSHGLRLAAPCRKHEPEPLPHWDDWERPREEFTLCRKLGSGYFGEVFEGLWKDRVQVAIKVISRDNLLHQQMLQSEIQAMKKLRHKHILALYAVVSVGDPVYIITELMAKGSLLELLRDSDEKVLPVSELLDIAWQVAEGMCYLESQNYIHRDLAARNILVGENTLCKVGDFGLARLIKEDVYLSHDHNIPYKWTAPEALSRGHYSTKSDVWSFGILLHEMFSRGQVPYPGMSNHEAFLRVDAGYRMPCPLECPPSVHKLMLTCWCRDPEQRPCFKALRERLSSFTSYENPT
Tyrosine-protein kinase receptor UFO (Homo sapiens), sequence (P30530 whole entry): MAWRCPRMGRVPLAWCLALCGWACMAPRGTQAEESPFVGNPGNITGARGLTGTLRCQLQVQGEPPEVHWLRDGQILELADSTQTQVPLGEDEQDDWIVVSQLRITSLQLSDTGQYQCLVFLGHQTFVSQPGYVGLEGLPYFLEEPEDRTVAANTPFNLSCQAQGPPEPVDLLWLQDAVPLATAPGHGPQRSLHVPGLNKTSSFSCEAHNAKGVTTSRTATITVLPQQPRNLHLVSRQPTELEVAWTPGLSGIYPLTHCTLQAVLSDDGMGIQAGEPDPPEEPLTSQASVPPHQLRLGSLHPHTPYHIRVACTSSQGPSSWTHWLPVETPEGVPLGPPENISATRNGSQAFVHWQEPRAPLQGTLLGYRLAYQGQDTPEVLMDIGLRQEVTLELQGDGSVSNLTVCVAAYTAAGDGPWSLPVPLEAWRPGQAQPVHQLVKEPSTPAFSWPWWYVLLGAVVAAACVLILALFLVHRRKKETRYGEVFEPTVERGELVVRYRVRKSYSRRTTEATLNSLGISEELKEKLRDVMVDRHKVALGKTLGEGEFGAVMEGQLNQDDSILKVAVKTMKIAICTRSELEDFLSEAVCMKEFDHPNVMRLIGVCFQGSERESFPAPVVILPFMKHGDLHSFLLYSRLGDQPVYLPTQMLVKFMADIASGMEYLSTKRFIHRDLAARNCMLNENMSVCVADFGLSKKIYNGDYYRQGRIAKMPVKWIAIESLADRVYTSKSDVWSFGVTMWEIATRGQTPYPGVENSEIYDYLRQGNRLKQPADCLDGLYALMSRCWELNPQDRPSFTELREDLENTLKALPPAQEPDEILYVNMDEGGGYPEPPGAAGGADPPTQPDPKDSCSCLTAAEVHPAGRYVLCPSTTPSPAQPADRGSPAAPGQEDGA

As for `COc1cc(N2CCN(C(C)C)CC2)ccc1Nc1nc(Nc2cccc3ncccc23)c2cc[nH]c2n1`, the inhibition in assay [1] worked out at 0.12%; in assay [2] it was 0.03%; in [3], 2.91%; in [4], 1.91%; in assay [5] it was 9.59%; in [6], 51.7%. In addition, the inhibition in assay [7] worked out at 86.3%; in assay [8], 4.93%; in assay [9] it was 8.07%; in [10] it was 1.7%; in assay [11] it was 5.43%; in assay [12], 0.1%. In addition, the inhibition in [13] was 2.64%; in assay [14], 5.26%; in [15], -0.89%; in [16], -1.05%; in assay [17] it was -2.93%; in assay [18] it was -0.29%. Besides, the inhibition was -0.05% in assay [19] and -1.28% in assay [20].
With `CC1=C(C(=O)Nc2ccc3[nH]nc(C)c3c2)C(c2ccc(C(F)(F)F)cc2)CC(=O)N1` (stereo not given), the inhibition in assay [1] came out at 2.86%; in assay [2] it was 4.61%; in [3] it was 1.36%; in [4], 7.68%; in assay [5], 9.26%; in [6], 3.26%. Also, the inhibition in [7] was 6.8%; in assay [8] it was 7.56%; in [9], 7.08%; in assay [10] it was -3.17%; in assay [11], -6.56%; in assay [12] it was 3.36%. For the same compound, the inhibition is 17% in assay [13]; -2.44% in assay [14]; 4.58% in assay [15]; 3.23% in assay [16]; 23.5% in [17]; 1.29% in assay [18]. Moreover, the figures for the inhibition in assay [19] and in [20] were 2.32% and 1.88%, respectively.
As to `OCCCNc1nccc(-c2c(-c3ccc(F)cc3)nn3cc(C(F)(F)F)ccc23)n1`, the inhibition in assay [1] worked out at 1.6%; in [2], 4.75%; in assay [3] it was 4.88%; in assay [4], 6.03%; in assay [5], 11.5%; in assay [6], 1.23%. Also, the inhibition was 2.86% in [7]; 3.63% in assay [8]; 7.2% in assay [9]; -4.91% in assay [10]; 1.31% in [11]; 1.06% in assay [12]. The inhibition turned out to be 2.83% in [13]; 5.93% in assay [14]; 3.3% in assay [15]; 1.91% in [16]; 5.03% in assay [17]; 0.07% in [18]. Also, the results for the inhibition in [19] and in assay [20] were 0.45% and 4.06%, respectively.
Turning to `COc1ccc(Nc2ncc(-c3ccccc3)o2)cc1OC`, the inhibition is 18.9% in assay [1]; 11.1% in assay [2]; 54.3% in assay [3]; 7.03% in [4]; 58% in assay [5]; 1.69% in assay [6]. Further, the inhibition was 4.78% in assay [7]; 9.21% in assay [8]; 57.1% in [9]; 0.18% in [10]; 3.31% in [11]; 1.21% in assay [12]. Besides, the inhibition was 24.1% in assay [13]; -7.7% in [14]; 4.92% in assay [15]; 0.75% in [16]; 2.71% in [17]; 0.8% in assay [18]. The inhibition turned out to be 2.81% in [19] and 1.21% in [20].
Consider `COc1cccc(Nc2nccc(-c3cnn4ncccc34)n2)c1`, for which the inhibition in assay [1] was 30%; in assay [2], 7.39%; in [3], 39.2%; in assay [4], 4.97%; in assay [5], 40.9%; in assay [6] it was 5.36%. Moreover, the inhibition in [7] is 32.3%; in assay [8] it was 6.41%; in assay [9], 44.2%; in [10], -0.07%; in assay [11] it was 11.4%; in assay [12], 2.91%. Moreover, the inhibition in assay [13] amounted to 14%; in assay [14], 9.52%; in [15] it was 21.8%; in assay [16], 1.39%; in [17], 10.1%; in assay [18], 0.35%. The inhibition came to 4.57% in assay [19] and 4.74% in [20].
Turning to `Fc1cccc(COc2ccc(Nc3ncncc3C#Cc3ccccc3)cc2Cl)c1`, the inhibition in assay [1] stood at 5.21%; in assay [2] it was 2.86%; in [3] it was 4.69%; in assay [4], 4.16%; in [5] it was 11.3%; in assay [6] it was 2.52%. In addition, the inhibition was 4.64% in assay [7]; 3.23% in assay [8]; 1.72% in [9]; -5.96% in [10]; -6.13% in [11]; 3.22% in assay [12]. Also, the inhibition was 3.19% in assay [13]; -2.36% in [14]; 5.09% in assay [15]; 6.04% in [16]; 7.36% in assay [17]; 1.18% in [18]. The inhibition in [19] came to 0.79%; in assay [20], 2.79%.

By inhibition is commonly meant the drop in the measured response relative to a control, in per cent.
